{"source": "PubChem BioAssay AID1851", "about": "(National Center for Advancing Translational Sciences (NCATS), 2009)", "note": "Screen size: about 16,000 compounds; about 2,600 (16%) were called active. Inconclusive results (about 20%) are left out. Calls follow the shape of the dose curve; as a rule, active = well fitted curve in the direction sought with a large enough effect; inconclusive = small, poorly fitted or top-dose-only effect, or effect the other way; inactive = no such curve, though single readings can be large or run the other way. These entries were drawn from the full list. A structure can be active in one record and inactive in another. % is scaled to controls: 0 for no effect and ±100 for the full control effect.", "data": [{"biological_target": "Cytochrome P450 2D6 (Homo sapiens) (UniProt P10635)", "sequence (P10635 whole entry, looked up)": "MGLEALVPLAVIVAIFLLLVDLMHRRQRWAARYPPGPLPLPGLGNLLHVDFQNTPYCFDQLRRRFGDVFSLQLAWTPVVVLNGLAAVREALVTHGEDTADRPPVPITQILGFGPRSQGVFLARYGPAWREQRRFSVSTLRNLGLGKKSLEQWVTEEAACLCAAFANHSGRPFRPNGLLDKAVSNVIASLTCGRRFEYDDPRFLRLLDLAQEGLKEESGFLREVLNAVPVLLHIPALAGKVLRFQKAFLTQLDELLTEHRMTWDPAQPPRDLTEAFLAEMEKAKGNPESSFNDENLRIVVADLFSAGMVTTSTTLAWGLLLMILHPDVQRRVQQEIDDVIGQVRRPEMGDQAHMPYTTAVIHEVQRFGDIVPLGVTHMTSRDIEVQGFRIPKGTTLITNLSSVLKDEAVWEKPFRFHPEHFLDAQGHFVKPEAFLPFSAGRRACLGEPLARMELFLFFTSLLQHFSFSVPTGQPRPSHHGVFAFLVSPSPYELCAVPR", "test": "Cytochrome panel assay with activity outcomes", "details": "recombinant CYP, pro-luciferin dealkylation, luminescence, p450-cyp2d6; series mostly up to 57.1 µM", "values": [{"smiles": "C=C(C)C1CC=C(C)/C(=N/NC(=O)c2ccc(NC(=O)c3cccc(C)c3)cc2)C1", "note": "(stereo not given)", "AC50": "inactive"}, {"smiles": "CCc1nc(SCC(=O)NCCc2ccccc2)c2oc3ccccc3c2n1", "AC50": "inactive"}, {"smiles": "COc1ccc(NC(=O)N2CCC3(CC2)CCN(S(C)(=O)=O)CC3)cc1", "AC50": "inactive"}, {"smiles": "CSc1ncnc2c1ncn2[C@@H]1O[C@@H](CO)[C@H](O)O[C@@H]1O", "activity, negative = inhibition": "14.1% [at 11.4 µM] (inactive)"}, {"smiles": "CSc1nc(N)nc(-c2cccs2)c1C#N", "AC50": "inactive"}, {"smiles": "CC(=O)OCC(=O)[C@@]1(O)[C@H](C)C[C@@H]2[C@H]3CCC4=CC(=O)C=C[C@]4(C)[C@]3(F)[C@@H](O)C[C@@]21C", "AC50": "inactive"}, {"smiles": "Cc1ncc(COP(=O)(O)O)c(C)c1O", "activity, negative = inhibition": "11.2% [at 11.4 µM] (inactive)"}, {"smiles": "COc1cc(C(=O)Nc2ccc3c(c2)OCCO3)c(-n2cnnn2)cc1OC", "AC50": "inactive"}, {"smiles": "COC(=O)c1cc(Br)c(=O)n(CCc2ccc(O)cc2)c1", "AC50": "inactive"}, {"smiles": "CN(C)S(=O)(=O)Nc1ccccn1", "activity, negative = inhibition": "-5.07% [at 11.4 µM] (inactive)"}, {"smiles": "CCOC(=O)CNc1c(-c2ccccc2)nc2ccc(Cl)cn12", "AC50": "7.94 µM (active)"}, {"smiles": "O=C(COc1ccc(Cl)cc1)N1CCN(Cc2ccc3c(c2)OCO3)CC1", "AC50": "0.2 µM (active)"}, {"smiles": "O=C1C(Cc2ccccc2)C(c2ccccc2)N1c1ccccc1", "note": "(stereo not given)", "AC50": "inactive"}, {"smiles": "CC[C@@]1(O)C(=O)COc2c1cc1n(c2=O)Cc2c-1nc1cccc(C(C)C)c1c2[Si](C)(C)C", "AC50": "inactive"}, {"smiles": "CC(=O)N1CCC2(CC1)CN(c1ccncc1)C2", "AC50": "inactive"}, {"smiles": "O[C@H](CN1CCN(c2cccc(Cl)c2)CC1)C(c1ccccc1)c1ccccc1", "AC50": "12.6 µM (active) and inactive"}, {"smiles": "COc1cccc(C2C3(C#N)C(N)=NC(OC)(OC)C23C#N)c1", "note": "(stereo not given)", "AC50": "inactive"}, {"smiles": "CCN1CCc2c(sc(NC(=S)NC(=O)c3ccccc3)c2C#N)C1", "AC50": "inactive"}, {"smiles": "CN(C)C(=O)Oc1cccc([N+](C)(C)C)c1", "AC50": "inactive"}, {"smiles": "CC(C)COP(=O)(c1ccc(N(C)C)cc1)C(O)c1ccccc1F", "note": "(stereo not given)", "AC50": "inactive"}, {"smiles": "Cc1ccc(C(=O)N2CCN(c3cc(=O)[nH]nc3-c3ccccc3)CC2)cc1", "AC50": "inactive"}, {"smiles": "O=C(COc1ccc2ccccc2c1)N1CCN(C(=O)c2cccnc2)CC1", "AC50": "inactive"}, {"smiles": "COc1ccc(Oc2ncc3ncc(=O)n(C)c3n2)cc1", "AC50": "inactive"}, {"smiles": "FC(F)(F)c1nnc2c(Sc3ccc(Cl)cc3)nc3ccccc3n12", "AC50": "inactive"}, {"smiles": "Cc1c(NC(=O)CCCOc2ccccc2)cccc1[N+](=O)[O-]", "AC50": "1.58 µM (active)"}, {"smiles": "Cc1n[nH]c(=O)nc1NCc1ccccc1Cl", "AC50": "inactive"}, {"smiles": "CC(=O)/C(=C\\c1ccccc1F)C(=O)c1ccccc1", "activity, negative = inhibition": "-1.17% [at 11.4 µM] (inactive)"}, {"smiles": "NS(=O)(=O)c1ccc(CCNC(=O)C2CCCN2C(=O)OCc2ccccc2)cc1", "note": "(stereo not given)", "AC50": "inactive"}, {"smiles": "CCOc1ccc2nc(NC(=O)c3ccc(S(=O)(=O)N4CCOCC4)cc3)sc2c1", "AC50": "inactive"}, {"smiles": "CO[C@H]1C=CO[C@]2(C)Oc3c(C)c(O)c4c(O)c(c5c(c4c3C2=O)NC2(CCN(CC(C)C)CC2)N=5)=NC(=O)C(C)=CC=C[C@@H](C)[C@@H](O)[C@@H](C)[C@@H](O)[C@@H](C)[C@@H](OC(C)=O)[C@@H]1C", "AC50": "inactive"}, {"smiles": "CNc1ncnc2c1ncn2[C@@H]1O[C@@H](CO)[C@H](O)[C@@H]1O", "AC50": "inactive"}, {"smiles": "NC(=O)c1cc[n+](CC2=C(C(=O)O)N3C(=O)[C@@H](NC(=O)[C@H](c4ccccc4)S(=O)(=O)[O-])[C@@H]3SC2)cc1", "AC50": "inactive"}, {"smiles": "COC(=O)C1=C(N)Oc2cc(C)n(CC3CCCO3)c(=O)c2C1c1ccccc1OC", "note": "(stereo not given)", "AC50": "inactive"}, {"smiles": "CC(C)=CCC/C(C)=C/CO/N=C1/[C@H]2O[C@@H]2[C@@H](O)[C@H]2[C@H]1CCn1c(=O)n(Cc3cc4c(cc3Cl)OCO4)c(=O)n12", "activity, negative = inhibition": "-10.5% [at 11.4 µM] (inactive)"}, {"smiles": "O=P(O)(COc1ccccc1)COc1ccccc1", "AC50": "inactive"}, {"smiles": "Cc1cc(C)c(C#N)c(SCS(=O)c2ccc(C(C)(C)C)cc2)n1", "note": "(stereo not given)", "AC50": "inactive"}, {"smiles": "C#CCSc1n[nH]c(-c2ccco2)n1", "activity, negative = inhibition": "-1.01% [at 11.4 µM] (inactive)"}, {"smiles": "Cc1ccc2c(c1)-c1c(cnn1CC(=O)O)CO2", "AC50": "inactive"}, {"smiles": "CC(Sc1ccc2c(c1)OCCO2)C(=O)Nc1ncc(Cl)cc1Cl", "note": "(stereo not given)", "AC50": "12.6 µM (active)"}, {"smiles": "N#C/C(=C\\c1ccc(Cl)cc1)c1nc2ncccc2[nH]1", "AC50": "12.6 µM (active)"}, {"smiles": "COc1ccc(-n2c(=O)c(C)nc3cnc(N(C)C)nc32)cc1", "AC50": "inactive"}, {"smiles": "Cc1cnc(CNc2ncnc3ccc(-c4ccccc4CN(C)C)cc23)cn1", "AC50": "2.51 µM (active)"}, {"smiles": "Cc1ccc(N[C@H](c2ccccc2)c2ccc3cccnc3c2O)cc1", "activity, negative = inhibition": "-11.8% [at 11.4 µM] (inactive)"}, {"smiles": "Cc1ccc(C(=O)NCc2ccc(N3CCN(C(=O)OC(C)(C)C)CC3)cc2)cc1", "AC50": "inactive"}, {"smiles": "CCc1ccccc1N1C(=O)c2cccc3c(N4CCOCC4)c([N+](=O)[O-])cc(c23)C1=O", "AC50": "inactive"}, {"smiles": "CC1(C)CC(=O)C(C(c2cccc(O)c2O)C2C(=O)CC(C)(C)CC2=O)C(=O)C1", "activity, negative = inhibition": "-12.6% [at 11.4 µM] (inactive)"}, {"smiles": "CC(C)(C)C(=O)N1CCc2cc(-c3csc(N)n3)ccc21", "AC50": "inactive"}, {"smiles": "NS(=O)(=O)c1cc(Cl)c(Cl)c(S(N)(=O)=O)c1", "AC50": "inactive"}, {"smiles": "O=C(Oc1ccc(OC(=O)c2ccco2)c(S(=O)(=O)c2ccc(Br)cc2)c1)c1ccco1", "AC50": "inactive"}, {"smiles": "C=CCNc1cnn(-c2ccc(C)cc2)c(=O)c1Cl", "AC50": "inactive"}, {"smiles": "C=CC[N+]1(CC#CCOC(c2ccccc2)c2ccccc2)CCOCC1", "AC50": "7.08 µM (active)"}, {"smiles": "CCOC(=O)N/N=C1/C[C@@H](O)[C@@H](O)[C@@H]2[C@@H]3C(=O)N(Cc4ccccc4)C(=O)[C@H]3CC[C@H]12", "activity, negative = inhibition": "9.96% [at 11.4 µM] (inactive)"}, {"smiles": "C=CCn1c(Cc2ccc(OC)cc2)nnc1SCC(=O)c1cccc([N+](=O)[O-])c1", "AC50": "inactive"}, {"smiles": "CC(C)(C)c1ccc(C(=O)NC(Cc2ccccc2)C(=O)O)cc1", "note": "(stereo not given)", "AC50": "inactive"}, {"smiles": "CCCc1cc(C(=O)Cc2nc3ccccc3s2)c(O)cc1O", "AC50": "1.41 µM (active)"}, {"smiles": "CC(=O)OCC(=O)[C@@]1(O)CC[C@@H]2[C@H]3CCC4=CC(=O)CC[C@]4(C)[C@]3(F)[C@@H](O)C[C@@]21C", "AC50": "inactive"}, {"smiles": "CCOC(=O)C1C(=O)C=C(c2ccc(NS(C)(=O)=O)cc2)CC1c1ccco1", "note": "(stereo not given)", "AC50": "inactive"}, {"smiles": "COc1ccc2[nH]cc(CCNc3ncncc3-c3ccccc3C(F)(F)F)c2c1", "AC50": "2 µM (active)"}, {"smiles": "Cc1ccc(C2NC(c3ccc(C)cc3)C(C)C(=NO)C2C)cc1", "note": "(stereo not given)", "AC50": "0.562 µM (active)"}, {"smiles": "O=C(Oc1cccc(Br)c1)c1cccnc1", "AC50": "inactive"}, {"smiles": "Cn1cccc1C(=O)N1CCC2(CC1)CCN(c1ccc(-c3ccccc3)cc1)CC2", "AC50": "inactive"}, {"smiles": "Cc1ccc(C(=O)c2c[nH]c(C(=O)NCCCN3CCOCC3)c2)cc1", "AC50": "inactive"}, {"smiles": "COc1ccc(NC(=O)N2CCC3(CC2)CCN(C(=O)c2cccc(F)c2)CC3)cc1", "AC50": "inactive"}, {"smiles": "CC[n+]1c(/C=C/Nc2ccccc2)oc2ccccc21", "AC50": "1.41 µM (active)"}, {"smiles": "COc1ccc(Nc2cc(C(=O)NCCCN3CCN(C)CC3)c3ccccc3n2)cc1", "AC50": "inactive"}, {"smiles": "CCOc1cccc(CNCCNC(=O)c2nonc2N)c1", "AC50": "2.24 µM (active)"}, {"smiles": "CCOC(=O)CSc1nc2ccccc2c(=O)n1CC1CCC(C(=O)NCc2ccco2)CC1", "note": "(stereo not given)", "AC50": "inactive"}, {"smiles": "Cn1cc(-c2nc3cnc(Oc4ccccc4)nc3n(C3CC3)c2=O)c2ccccc21", "AC50": "inactive"}, {"smiles": "O=C(O)[C@H](Cc1c[nH]c2ccccc12)N1C(=O)c2ccccc2C1=O", "activity, negative = inhibition": "-2.59% [at 11.4 µM] (inactive)"}, {"smiles": "CC[C@H]1CC[C@H]2[C@@H]3CC=C4C[C@H](OC(C)=O)[C@@H](N)C[C@@]4(C)[C@H]3CC[C@@]12C", "activity, negative = inhibition": "-4.19% [at 11.4 µM] (inactive)"}, {"smiles": "Cc1cccc(NC(=O)NNC(=O)c2cc(-c3ccccc3Cl)nc3ccccc23)c1", "AC50": "inactive"}, {"smiles": "C=CCN1CCc2c(cc(O)c(O)c2Br)[C@H](c2ccccc2)C1", "AC50": "12.6 µM (active)"}, {"smiles": "CN(Cc1ccco1)c1cc(-c2cccnc2)ncn1", "AC50": "inactive"}, {"smiles": "COc1ccc(C2=C(C#N)C(=O)OC2)cc1", "AC50": "inactive"}, {"smiles": "CCC/C=C(\\CCC)C(NS(=O)(=O)c1ccc(Cl)cc1)c1ccccc1", "note": "(stereo not given)", "AC50": "20 µM (active)"}, {"smiles": "C/C(=N\\NC(=O)CSCc1ccc(Cl)cc1)c1ccc2c(c1)OCCO2", "AC50": "0.562 µM (active)"}, {"smiles": "COc1cccc(Nc2ncc3nc(C)c(=O)n(-c4ccccc4)c3n2)c1", "AC50": "inactive"}, {"smiles": "O=C(CC(=O)NN=C1CCCC1)NCCc1ccccc1", "AC50": "inactive"}, {"smiles": "Clc1ccc(Nc2ncn[nH]2)cc1", "AC50": "inactive"}, {"smiles": "Cc1ccc(C2C(C(=O)c3ccco3)=C(O)C(=O)N2c2nnc(C)s2)cc1", "note": "(stereo not given)", "AC50": "inactive"}, {"smiles": "Cc1ccccc1C(=O)NN(C)c1nc2ccccc2nc1C(F)(F)F", "AC50": "inactive"}, {"smiles": "Cc1cc(Cl)ccc1OCC(=O)Nc1nc(N)nc(N)n1", "activity, negative = inhibition": "14% [at 11.4 µM] (inactive)"}, {"smiles": "COc1ccc2[nH]cc(CCNc3ccnc(-c4ccccc4C)n3)c2c1", "AC50": "2.51 µM (active)"}, {"smiles": "Cc1cc(Cl)ccc1Oc1ncnc2oc(-c3ccccc3)cc12", "AC50": "inactive"}, {"smiles": "N#Cc1ccc(-c2ccc(F)cc2)nc1Oc1ccc(Cl)c(Cl)c1", "AC50": "inactive"}, {"smiles": "CC1(C)Cc2c(sc3nc(SCC(=O)NCc4ccccc4)n(-c4ccccc4)c(=O)c23)CS1", "AC50": "3.55 µM (active)"}, {"smiles": "CCOC(=O)[C@H](N)/C=C(\\C)CP(=O)(O)O", "AC50": "2 µM (active)"}, {"smiles": "CC(Sc1nc(-c2ccccc2)cc(C(F)(F)F)n1)C(=O)N1CCCCC1", "note": "(stereo not given)", "AC50": "inactive"}, {"smiles": "Cc1ccc(NC(=S)NC2CCCC2)cc1", "AC50": "inactive"}, {"smiles": "COc1ccc2[nH]cc(CCNc3cc(-c4ccoc4)ncn3)c2c1", "AC50": "12.6 µM (active)"}, {"smiles": "COc1ccc2c3c([nH]c2c1)[C@@H]1C[C@@H]2[C@@H](C[C@H](O)[C@H](OC)[C@H]2C(=O)O)CN1CC3", "AC50": "inactive"}, {"smiles": "COC(=O)C/C=C\\[C@H](C)[C@H](CO)NS(=O)(=O)c1ccc(C)cc1", "activity, negative = inhibition": "-10.6% [at 11.4 µM] (inactive)"}, {"smiles": "COc1cccc([C@H]2Oc3ccc(OC)cc3/C(=N\\O[C@@H](C)c3cn([C@H](CO)Cc4ccccc4)nn3)[C@@H]2O)c1", "activity, negative = inhibition": "-6.89% [at 11.4 µM] (inactive)"}, {"smiles": "N#Cc1cccc(NC(=O)N2CCCC3(CCN(C(=O)c4cc(C(F)(F)F)cc(C(F)(F)F)c4)CC3)C2)c1", "AC50": "inactive"}, {"smiles": "O=C(O)c1c(Br)c(Br)c(Br)c(Br)c1C1c2ccc(O)cc2Oc2cc(O)ccc21", "activity, negative = inhibition": "-6.23% [at 11.4 µM] (inactive)"}]}]}
